About 83,000 compounds went through this panel and 20% of them were active in at least one assay; those are over-represented in the sample as a whole.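 For each line, cells grew in 96-well plates with the test compound present at a single concentration for 48 hours.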 The source made the active and inactive calls. Rule for the calls: active = growth percent below 10; inactive = the rest.

This assay has as its system SNB-75 CNS. The assay can be described thus: NCI-60 one-dose screen, 48 h (100 = growth as untreated, 0 = no growth, -100 = all killed). The settings on record: 10 µM unless noted.
Turning to `Cn1ccnc1C(=O)/C=C/c1ccc(CC(=O)Nc2ccccc2)cc1`, the growth is 11.3% (inactive).

Turning to `Cc1ccc2oc(=O)cc(C3c4ccc([nH]4)C(c4cc(=O)oc5ccc(C)cc45)c4ccc([nH]4)C(c4cc(=O)oc5ccc(C)cc45)c4ccc([nH]4)C(c4cc(=O)oc5ccc(C)cc45)c4ccc3[nH]4)c2c1` (centres undefined), the growth was -42% (active).

Consider `CC(C)(C)CC(C)(C)c1ccc(OCCOCC[N+](C)(C)Cc2ccccc2)cc1`, for which the growth was -26% (active).

Regarding `CN1CCN(CCCOc2cccc3nc(Nc4cc(Cl)cc(Cl)c4)ccc23)CC1`, the growth is 36.4% (inactive).

As for `CC(C)C[C@@H](NC(=O)[C@@H](Cc1ccccc1)NC(=O)c1cnccn1)B1Oc2ccc(C[C@H](NC(=O)[C@H](Cc3ccc4c(c3)OB([C@@H](CC(C)C)NC(=O)[C@@H](Cc3ccccc3)NC(=O)c3cnccn3)O4)NC(=O)[C@@H](N)CC3CCC4OB([C@@H](CC(C)C)NC(=O)[C@@H](CC5CCCCC5)NC(=O)C5CNCCN5)OC4C3)C(=O)NCCCC[C@@H]3NC(=O)[C@@H](Cc4ccccc4)NC(=O)[C@H](CC(=O)O)NC(=O)CNC(=O)[C@H](CCCNC(=N)N)NC3=O)cc2O1` (some centres undefined), the growth is -64% (active).

With `CCN(CC)c1ccc(/C=N\NC(=O)/C=C/C=C/c2ccc3c(c2)OCO3)c(O)c1`, the growth was 58.8% (inactive).

`O=S(=O)(Nc1ccc(NS(=O)(=O)c2ccccc2)c(Cl)c1)c1ccccc1`: the growth was 84.9% (inactive).

Regarding `COc1ccc(/C=C/c2nc3ccccc3nc2/C=C/c2ccc(OC)cc2)cc1`, the growth is 87.8% (inactive).

Take `COc1ccc(/C=C/C(=O)c2cc(O)ccc2O)cc1`: the growth was 84.1% (inactive).

As to `O=CNc1ccc2c(c1)Cc1cccc(NC=O)c1-2`, the growth is 90.7% (inactive).

Regarding `FC(F)(F)c1[nH]ncc1-c1nc2ccc3n[nH]c(C#Cc4cccnc4)c3c2c2c1CCCC2`, the growth was -10.9% (active).

With `CCOc1cc2ncc(C#N)c(Nc3ccc(OCc4cccc(F)c4)c(Cl)c3)c2cc1NC(=O)CCCCC1CCSS1` (centres undefined), the growth is 97.8% (inactive).

Turning to `O=C(COc1ccc(-c2nc3cc(Cl)c(Cl)cc3[nH]2)cc1)N=Nc1c(O)[nH]c2ccccc12`, the growth is -73.8% (active).

Take `Nc1n[nH]c2cc(F)c([C@@H]3Nc4ccc5[nH]ncc5c4[C@H]4C5CCC(C5)[C@@H]34)cc12` (some centres undefined): the growth was -13.5% (active).

With `C#CC(F)(F)[C@]1(O)CC[C@H]2[C@@H]3CCC4=CC(=O)CCC4=C3[C@@H](c3ccc(C(C)=O)cc3)C[C@@]21C`, the growth is 73.7% (inactive).

For `CCCOc1cc2ccccc2cc1C(=O)Nc1nc(N)c2c(ccc3nccc32)[nH]1`, the growth was -90.3% (active).

Turning to `CCc1nc(N)nc(N)c1C#CC(C)c1cc(-c2ccnc(C)c2)c2oc(C)nc2c1` (centres undefined), the growth was -23.2% (active).

Consider `Clc1ccc2c(NCCCCNc3nc(N4CCCCC4)nc4ccccc34)ccnc2c1`, for which the growth was -59.5% (active).

For the molecule `O=c1ccccc(-c2ccc(-c3ccco3)cc2)c1O`, the growth is 38.8% (inactive).

Consider `CCOC(=O)c1c(C)oc2ncnc(N3CCN(C(=S)Nc4ccccc4)CC3)c12`, for which the growth was 80.5% (inactive).

On to `CCN1CCN(c2nc(NCCNc3ccnc4cc(Cl)ccc34)c3ccccc3n2)CC1`, for which the growth is 44.7% (inactive).

With `COc1ccc(-c2n[nH]nc2-c2csc3ccccc23)cc1OC`, the growth was 1.72% (active).

As for `COc1ccc(O)c(N=Nc2nccs2)c1`, the growth is 91% (inactive).

Turning to `O=C(Oc1cccnc1)c1ccsc1Nc1ccnc(C(F)(F)F)c1`, the growth was 80.5% (inactive).

As to `Oc1ccccc1-c1nnc(CNc2ccc(Cl)cc2)o1`, the growth is 50.3% (inactive).

For the molecule `NC1=C(Cl)C(=O)c2ccc(S(N)(=O)=O)cc2C1=O`, the growth is -100% (active).

In the case of `CCOc1cc2ncc(C#N)c(Nc3ccc(F)c(Cl)c3)c2cc1NC(=O)CC1CCSS1` (centres undefined), the growth is -72% (active).

In the case of `Clc1ccc2c(NCCCCNc3nc(N4CCOCC4)nc4ccccc34)ccnc2c1`, the growth is 79% (inactive).

Take `Cc1ccc(-c2onc3c(=O)[nH]nc(-c4ccccc4)c23)cc1`: the growth is 10.1% (inactive).

`CN(Cc1cc(Cl)cc(Cl)c1O)Cc1cc(Cl)cc(Cl)c1O`: the growth was 75.5% (inactive).

With `CCN1CCN(c2nc(NCCCNc3ccnc4cc(Cl)ccc34)c3ccccc3n2)CC1`, the growth is 57% (inactive).

In the case of `CSc1ccc(-c2ccccc(=O)c2O)cc1`, the growth was 34.6% (inactive).

For `Clc1ccc2c(NCCCNc3nc(-n4ccnc4)nc4ccccc34)ccnc2c1`, the growth was 71.1% (inactive).

Regarding `CC1CCNC(C)C1` (centres undefined), the growth is 86.5% (inactive).

`COc1ccc(NC(=O)c2ccc(/C=C/C(=O)c3ncc[nH]3)cc2)cc1`: the growth is 75% (inactive).

For the molecule `O=C1c2cc3c(cc2-c2c1c1ccc(F)cc1c(=O)n2C[C@H](O)[C@H](O)[C@H](O)CO)OCO3`, the growth is -36.9% (active).

Regarding `O=C(CCl)Oc1ccc(-c2ccccc2)c(Br)c1`, the growth was 95.6% (inactive).

Turning to `CCCCCCN(CCCCCC)C(=N)c1ccnc2ccccc12`, the growth is 57.6% (inactive).

`Cc1cc(N2CCCCCC2)nc(NC2CCCC(Nc3ccnc4cc(Cl)ccc34)C2)n1` (centres undefined): the growth is -78.7% (active).

(Values after PubChem BioAssay (NCI).)
